According to PubChem BioAssay:

target: Calmodulin-1 (Homo sapiens) (UniProt P0DP23); assay: small molecules binding Ca-loaded calmodulin-1 – biochemical, small-molecule microarray, Cy5-labelled CALM1, plus calcium, artefact control for SMM control-protein annotation, profiling panel (AID 1112); details: Cy5-CALM1 binding fluorescence, higher = more signal;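 note: score merges spot fluorescence with signal to noise from triplicate slides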

Row | Compound | composite z-score
1 | COCCOC(=O)N1C(=O)[C@@]2(c3cc(C#Cc4ccc(OC)cc4)ccc31)[C@H](C(=O)N1CCc3cc(OC)c(OC)cc3C1)[C@H]1C(=O)O[C@H](c3ccccc3)[C@H](c3ccccc3)N1[C@@H]2c1ccc(O)cc1 | -0.575
2 | COCCOC(=O)N1C(=O)[C@@]2(c3cc(C#CCCO)ccc31)[C@H](C(=O)NC[C@H](O)c1ccccc1)[C@H]1C(=O)O[C@H](c3ccccc3)[C@H](c3ccccc3)N1[C@@H]2c1ccccc1OCCO | -0.354
3 | COc1ccccc1CN1C(=O)c2ccccc2[C@@H](C(=O)NCC(C)C)[C@@H]1c1ccc(CO)cc1 | -0.0968
4 | C=CCN1C(=O)[C@@]2(O[C@@H](CCn3cc([C@H](O)c4ccccc4)nn3)[C@H]([Si](C)(C)c3ccc(OC)cc3)[C@H]2C)c2cc(NC(=O)c3ccc(OC)cc3)ccc21 | 0.14
5 | O=C(O)[C@]1(CCS(=O)(=O)c2ccccc2)N=C(c2ccc(OCCCO)cc2)O[C@@H]1c1ccccc1 | 0.4
6 | CN(C)CCCN1C(=O)[C@@]2(Cc3ccccc31)c1ccccc1C(=O)N(Cc1ccccc1)[C@H]2c1ccc(CO)cc1 | -0.258
7 | COC(=O)C(CC#Cc1ccc2c(c1)[C@]1(C(=O)N2)[C@H](c2ccc(O)cc2)N2[C@H](c3ccccc3)[C@H](c3ccccc3)OC(=O)[C@H]2[C@@H]1C(N)=O)C(=O)OC | 0.842
8 | O=C1C2C=CC(C(O)c3ccc(Br)cc3)N(Nc3ccccc3)C2C(=O)N1c1ccccc1 (stereo not given) | 0.29
9 | O=C(O)[C@@]1(Cc2ccccc2)COC(c2ccc(OCCCO)cc2)=N1 | 0.0951
10 | COC(=O)c1ccc(OC)c(/C=C\CC(CCc2ccccc2)OC(=O)c2ccncc2)c1 (stereo not given) | -1.72
11 | COC(=O)[C@@]1(Cc2ccc(OC)cc2)[C@H]2c3cc(C(=O)N4CCCC4)n(CCc4ccc(O)c(OC)c4)c3C[C@H]2CN1C(=O)c1ccccc1 | 0.225
12 | C[N+](C)(C)CCCC[C@@H]1NC(=O)[C@H]2C[C@@H](C(=O)NCCCCCCN)[C@@H](c3cccc(OCCO)c3)N2C1=O | 1.13
13 | COC(=O)[C@]1(Cc2ccccc2N=[N+]=[N-])N=C(c2ccc(OCCCO)cc2)O[C@@H]1c1ccccc1 | 0.41
14 | CC(C)N1C(=O)c2ccccc2[C@](C)(C(=O)O)[C@@H]1c1ccc(CO)cc1 | 0.531
15 | COc1ccc(C(=O)Nc2ccc3c(c2)[C@]2(O[C@@H](CCO)[C@H]([Si](C)(C)c4ccc(OC)cc4)[C@H]2C)C(=O)N3Cc2ccccc2)cc1 | 0.57

test system: not listed separately; assay: probe aWnt5a binding to arrayed compounds – biochemical, biotinylated probe, 635/667 nm fluorescence, primary screen (AID 1113); details: small-molecule microarray, higher = more signal;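 note: score merges 667 nm fluorescence intensity with signal-to-noise per printed feature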

Row | Compound | composite z-score
16 | CCOC(=O)C[C@H]1[C@H](OC(=O)c2ccccc2-c2ccccc2)[C@@H](NC(=O)c2ccccc2)c2cc(OCCCO)ccc2N1C(=O)Cc1ccc(OC)cc1 | -0.107
17 | C=CCC(OC(C)=O)[C@@H]1[C@@H](N(Cc2ccc(-c3cccc(C(F)(F)F)c3)o2)C(=O)c2cccc3ccccc23)c2cc(OCCCO)ccc2N1C(=O)c1ccc(-c2ccccc2)cc1 (stereo not given in full) | -0.22
18 | C[C@H]1ON(c2ccccc2)[C@@H](c2ccccc2)[C@@H]1C(=O)N1C(=O)OC[C@@H]1c1ccccc1 | -0.134
19 | COCCOC(=O)N1C(=O)[C@@]2(c3cc(C#CCNC(N)=O)ccc31)[C@H](C(N)=O)[C@H]1C(=O)O[C@H](c3ccccc3)[C@H](c3ccccc3)N1[C@@H]2c1ccc(OCCO)cc1 | -0.1
20 | CCCC=C(CCC)[C@@H](NS(=O)(=O)c1cccc2cccnc12)c1ccc(C(=O)OC)cc1 | 1.77
21 | CCOC(=O)C1=CC[C@@H](c2ccccc2)N(S(=O)(=O)c2ccc(C)cc2)[C@H]1C=C(C)C | 0.055
22 | C#CCNS(=O)(=O)N(C)C | -0.096
23 | O=C1O[C@H](c2ccccc2)[C@H](c2ccccc2)N2[C@H]1[C@@H](C(=O)N1CCN(c3ncccn3)CC1)[C@]1(C(=O)Nc3ccc(C#CCCO)cc31)[C@H]2c1ccc(OCCO)cc1 | 0.0614
24 | COCCOC(=O)N1C(=O)[C@@]2(c3cc(C#CC4(O)CCCCCC4)ccc31)[C@H](C(=O)N1CCN(c3ncccn3)CC1)[C@H]1C(=O)O[C@H](c3ccccc3)[C@H](c3ccccc3)N1[C@@H]2c1ccc(O)cc1 | 0.0633
25 | Cc1cc(C)c(C(O)C2C=CC3C(=O)N(c4ccccc4)C(=O)C3N2Nc2ccc([N+](=O)[O-])cc2)c(C)c1 (stereo not given) | -0.131
26 | Cc1ccc(S[C@]2(C(=O)O)CC(=O)N(C3CCCCC3)[C@@H]2c2ccc(CO)cc2)cc1 | 0.0581
27 | CCOc1cc(C(O)C2C=CC3C(=O)NC(=O)C3N2Nc2ccccn2)ccc1O (stereo not given) | -0.198
28 | CC(=O)NCCCC[C@@H]1NC(=O)[C@@H]2C[C@H](C(=O)NCCCC[N+](C)(C)C)[C@H](c3cccc(OCCO)c3)N2C1=O | -0.122
29 | COc1ccc([Si](C)(C)[C@@H]2[C@@H](CC(=O)N(CCO)Cc3ccccc3)O[C@]3(C(=O)N(Cc4ccc(N5CCOC5=O)cc4)c4ccccc43)[C@H]2C)cc1 | -0.0337
30 | COC(=O)[C@]1(Cc2ccccc2CN=[N+]=[N-])N=C(c2ccc(OCCCO)cc2)O[C@@H]1c1ccccc1CN=[N+]=[N-] | -0.0346
31 | CN(C)C(=O)[C@]1(Cc2ccccc2N=[N+]=[N-])N=C(c2ccc(OCCCO)cc2)O[C@@H]1c1ccccc1CN=[N+]=[N-] | 0.0559
32 | CC(C)(C)OC(=O)CC[C@@]1(C(=O)N2CCCCC2)N=C(c2ccc(OCCCO)cc2)O[C@@H]1c1ccccc1CN=[N+]=[N-] | 0.0629
33 | CCN(CC)c1ccc(N2CC=CC34O[C@@H]5/C=C\CCCOC(=O)C5[C@H]3C(=O)N(CCCCCO)[C@@H]4C2=O)cc1 (stereo not given in full) | -0.203

Row | Compound | composite z-score
34 | [N-]=[N+]=Nc1ccccc1C[C@]1(C(=O)NCCN2CCOCC2)N=C(c2ccc(OCCCO)cc2)O[C@H]1c1ccccc1N=[N+]=[N-] | 0.136
35 | COC(=O)[C@]1(Cc2ccccc2CN=[N+]=[N-])N=C(c2ccc(OCCCO)cc2)O[C@@H]1c1ccccc1 | -0.228
36 | COCCOC(=O)N1C(=O)[C@@]2(c3cc(C#Cc4ccc(OC)cc4)ccc31)[C@H](C(=O)N1CCc3cc(OC)c(OC)cc3C1)[C@H]1C(=O)O[C@H](c3ccccc3)[C@H](c3ccccc3)N1[C@@H]2c1ccc(O)cc1 | 0.0088
37 | COCCOC(=O)N1C(=O)[C@@]2(c3cc(C#CCCO)ccc31)[C@H](C(=O)NC[C@H](O)c1ccccc1)[C@H]1C(=O)O[C@H](c3ccccc3)[C@H](c3ccccc3)N1[C@@H]2c1ccccc1OCCO | 0.287
38 | COc1ccccc1CN1C(=O)c2ccccc2[C@@H](C(=O)NCC(C)C)[C@@H]1c1ccc(CO)cc1 | -0.196
39 | C=CCN1C(=O)[C@@]2(O[C@@H](CCn3cc([C@H](O)c4ccccc4)nn3)[C@H]([Si](C)(C)c3ccc(OC)cc3)[C@H]2C)c2cc(NC(=O)c3ccc(OC)cc3)ccc21 | -0.0735
40 | O=C(O)[C@]1(CCS(=O)(=O)c2ccccc2)N=C(c2ccc(OCCCO)cc2)O[C@@H]1c1ccccc1 | 0.0216
41 | CN(C)CCCN1C(=O)[C@@]2(Cc3ccccc31)c1ccccc1C(=O)N(Cc1ccccc1)[C@H]2c1ccc(CO)cc1 | -0.252
42 | COC(=O)C(CC#Cc1ccc2c(c1)[C@]1(C(=O)N2)[C@H](c2ccc(O)cc2)N2[C@H](c3ccccc3)[C@H](c3ccccc3)OC(=O)[C@H]2[C@@H]1C(N)=O)C(=O)OC | -0.202
43 | O=C1C2C=CC(C(O)c3ccc(Br)cc3)N(Nc3ccccc3)C2C(=O)N1c1ccccc1 (stereo not given) | 0.0151
44 | O=C(O)[C@@]1(Cc2ccccc2)COC(c2ccc(OCCCO)cc2)=N1 | -0.217
45 | COC(=O)c1ccc(OC)c(/C=C\CC(CCc2ccccc2)OC(=O)c2ccncc2)c1 (stereo not given) | -0.25
46 | COC(=O)[C@@]1(Cc2ccc(OC)cc2)[C@H]2c3cc(C(=O)N4CCCC4)n(CCc4ccc(O)c(OC)c4)c3C[C@H]2CN1C(=O)c1ccccc1 | 0.114
47 | C[N+](C)(C)CCCC[C@@H]1NC(=O)[C@H]2C[C@@H](C(=O)NCCCCCCN)[C@@H](c3cccc(OCCO)c3)N2C1=O | 0.469
48 | COC(=O)[C@]1(Cc2ccccc2N=[N+]=[N-])N=C(c2ccc(OCCCO)cc2)O[C@@H]1c1ccccc1 | 0.0831
49 | CC(C)N1C(=O)c2ccccc2[C@](C)(C(=O)O)[C@@H]1c1ccc(CO)cc1 | -0.143
50 | COc1ccc(C(=O)Nc2ccc3c(c2)[C@]2(O[C@@H](CCO)[C@H]([Si](C)(C)c4ccc(OC)cc4)[C@H]2C)C(=O)N3Cc2ccccc2)cc1 | -0.13
